# Results as given in PubChem BioAssay (Tox21).
# Results filed as inconclusive are left out. A call without a number means that no potency is given here. Calls of active or inactive are those of the source. Unless noted, calls follow the shape of the full dose curve.
# Key:
# [1] = Nuclear factor erythroid 2-related factor 2/antioxidant responsive element (Nrf2/ARE) small molecule agonists: qHTS cell viability counter screen in human keratinocytes (AID 1919968; active = well fitted cell-killing curve with a large enough effect in the repeat runs; also: nearly all actives have a fitted effect of over 55% in size)
# Outline: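 Parallel cytotoxicity read: KeratinoSens HaCaT cells, compound treatment 23 h, viability by CellTiter-Fluor fluorescence 1 h post-reagent.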
# [2] = Nuclear factor erythroid 2-related factor 2/antioxidant responsive element (Nrf2/ARE) small molecule agonists: luciferase reporter gene qHTS assay in human keratinocytes (AID 1919969); also: nearly all actives have a fitted effect of over 35% in size
# [3] = molecular target: Gonadotropin-releasing hormone receptor (Homo sapiens) (UniProt P30968); test: Human gonadotropin-releasing hormone receptor (GnRHR) small molecule agonists, calcium flux assay in GnRHR-HEK293 cells (AID 1920063); also: nearly all actives have a fitted effect of over 35% in size
# Gonadotropin-releasing hormone receptor (Homo sapiens), sequence (P30968 whole entry, looked up): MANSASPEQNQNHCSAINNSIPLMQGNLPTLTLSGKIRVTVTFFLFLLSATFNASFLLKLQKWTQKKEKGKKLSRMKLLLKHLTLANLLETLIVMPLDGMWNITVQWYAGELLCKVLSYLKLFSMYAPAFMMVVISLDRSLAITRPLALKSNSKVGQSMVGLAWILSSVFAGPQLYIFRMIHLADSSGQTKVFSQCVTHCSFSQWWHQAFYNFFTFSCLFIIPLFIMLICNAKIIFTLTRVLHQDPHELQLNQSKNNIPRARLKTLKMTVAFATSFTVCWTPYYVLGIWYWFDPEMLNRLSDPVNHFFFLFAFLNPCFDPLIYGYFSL
# Outline: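 Calcium flux, agonist mode, human GnRHR stably integrated in HEK293; dye 1 h at 37 C before compound; Ex/Em=480/540 kinetic read, 3 min; 15 concentrations, triplicate.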
# [4] = G protein-coupled receptor (GPCR) small molecule agonists, calcium flux assay: HEK293 wild type cell line counter screen (AID 1920065)
# Outline: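 Non-specific calcium responders were flagged by adding DMSO-dissolved compounds to dye-loaded cells and reading 480/540 nm fluorescence each second for 3 min; ATP served as positive control.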
# [5] = p53 small molecule agonists, cell-based qHTS assay with human liver microsomes (AID 1963577)
# Outline: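 Fluorescence of the beta-lactamase reporter in p53RE-bla cells, detected with LiveBLAzer substrate (2 h, room temperature, dark), served as the read-out after 16 h compound exposure at 37 C with human liver microsomes and NADPH, each 0.5 mg/mL final.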
# [6] = p53 small molecule agonists, cell-based qHTS assay with rat liver microsomes (AID 1963578)
# Outline: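 Cells carrying a p53 response element–beta-lactamase reporter were plated and rested 5 h, then dosed with compound in DMSO plus rat liver microsomes and NADPH, each at 0.5 mg/mL final. After 16 h at 37 C, LiveBLAzer substrate was added for 2 h.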
# [7] = p53 small molecule agonists, cell-based qHTS assay with human liver microsomes: qHTS cell viability counter screen (AID 1963579); also: nearly all actives have a fitted effect of over 45% in size
# Outline: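 Cytotoxicity counter screen: p53RE-bla, 4,000 cells/well; 5 h settle, 37 C/5% CO2; cpd + HLM 0.5 mg/mL + NADPH 0.5 mg/mL (final); 16 h, 37 C; CellTiter-Glo, 30 min RT, luminescence.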
# [8] = p53 small molecule agonists, cell-based qHTS assay with rat liver microsomes: qHTS cell viability counter screen (AID 1963580); also: nearly all actives have a fitted effect of over 45% in size
# Outline: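 Counter screen for cytotoxicity under metabolic activation: rat liver microsomes and NADPH, 0.5 mg/mL final each, added with compounds to p53RE-bla HCT-116 cells; 16 h at 37 C, then ATP luminescence read.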
# [9] = p53 small molecule agonists, cell-based qHTS assay: qHTS cell viability counter screen (AID 1963581); also: nearly all actives have a fitted effect of over 45% in size
# Outline: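 Multiplexed with the reporter read, a CellTiter-Glo step (30 min, room temperature) gauges ATP-based viability of HCT-116 p53RE-bla cells after 16 h compound incubation at 37 C.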
# [10] = p53 small molecule agonists, cell-based qHTS assay (AID 1963582; active = well fitted activation curve with a large enough effect in the signal ratio in the repeat runs, not every such curve was filed as active; the % refers to the signal ratio; also: potency is read from the fitted curve at half-maximal effect)
# Outline: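 Beta-lactamase reporter cells (p53RE-bla) treated with compounds for 16 h at 37 C; FRET substrate, 2 h, room temperature; fluorescence intensity.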
# [11] = molecular target: 5-hydroxytryptamine receptor 2A (Homo sapiens) (UniProt P28223); test: 5-hydroxytryptamine receptor 2A (HTR2A) small molecule antagonists, cell-based qHTS assay (AID 1963586); also: nearly all actives have a fitted effect of over 45% in size
# 5-hydroxytryptamine receptor 2A (Homo sapiens), sequence (P28223 whole entry, looked up): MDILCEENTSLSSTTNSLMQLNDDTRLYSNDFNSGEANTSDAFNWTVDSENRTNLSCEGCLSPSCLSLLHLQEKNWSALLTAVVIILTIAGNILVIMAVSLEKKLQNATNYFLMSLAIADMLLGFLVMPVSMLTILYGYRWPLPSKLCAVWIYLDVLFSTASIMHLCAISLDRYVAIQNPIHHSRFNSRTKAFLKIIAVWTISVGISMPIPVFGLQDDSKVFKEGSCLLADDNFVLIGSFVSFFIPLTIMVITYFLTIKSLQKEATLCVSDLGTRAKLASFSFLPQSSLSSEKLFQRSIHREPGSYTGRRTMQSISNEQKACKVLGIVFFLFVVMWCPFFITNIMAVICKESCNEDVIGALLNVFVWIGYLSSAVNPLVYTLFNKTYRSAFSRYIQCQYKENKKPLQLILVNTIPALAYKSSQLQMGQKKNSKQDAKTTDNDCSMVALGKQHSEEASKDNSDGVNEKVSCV
# Outline: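 CHO cells stably expressing human HTR2A were plated for 18 h at 37 C, then loaded with calcium dye for 1 h. Compounds were preincubated 5 min at room temperature before DOI (4 nM solution) was added. Kinetic fluorescence was read for 3 min.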
# [12] = molecular target: 5-hydroxytryptamine receptor 2A (Homo sapiens) (UniProt P28223); test: 5-hydroxytryptamine receptor 2A (HTR2A) small molecule agonists, cell-based qHTS assay (AID 1963587); also: nearly all actives have a fitted effect of over 30% in size; also: potency is read from the fitted curve at half-maximal effect
# Outline: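 HTR2A-CHO cells, plated 18 h at 37 C/5% CO2, dye-loaded 1 h at 37 C; compounds in DMSO added by pin tool (agonist mode). Intracellular calcium flux read as kinetic fluorescence on FDSS over 2 min at 1 s intervals.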
# [13] = molecular target: Muscarinic acetylcholine receptor M1 (Homo sapiens) (UniProt P11229); test: Cholinergic receptor muscarinic 1 (CHRM1) small molecule antagonists, cell-based qHTS assay (AID 1963588); also: nearly all actives have a fitted effect of over 40% in size
# Muscarinic acetylcholine receptor M1 (Homo sapiens), sequence (P11229 whole entry, looked up): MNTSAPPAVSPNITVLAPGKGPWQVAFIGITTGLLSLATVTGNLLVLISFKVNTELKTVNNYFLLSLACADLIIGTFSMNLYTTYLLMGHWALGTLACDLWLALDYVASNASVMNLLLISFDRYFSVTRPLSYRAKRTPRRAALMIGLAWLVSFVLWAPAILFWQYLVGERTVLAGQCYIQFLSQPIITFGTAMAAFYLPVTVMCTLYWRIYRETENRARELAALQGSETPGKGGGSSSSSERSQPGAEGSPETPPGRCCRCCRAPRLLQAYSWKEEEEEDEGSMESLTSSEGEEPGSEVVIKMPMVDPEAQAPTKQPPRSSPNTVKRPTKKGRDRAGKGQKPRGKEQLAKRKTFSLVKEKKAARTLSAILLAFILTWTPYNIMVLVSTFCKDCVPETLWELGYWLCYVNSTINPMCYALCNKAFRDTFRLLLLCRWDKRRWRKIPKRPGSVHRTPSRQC
# Outline: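 Compounds were tested at 15 concentrations in three independent runs. Dye-loaded CHRM1-CHO cells were exposed 5 min at room temperature before stimulation by acetylcholine added at 50nM. Intracellular calcium was read kinetically on FDSS for 3 min.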
# [14] = molecular target: Muscarinic acetylcholine receptor M1 (Homo sapiens) (UniProt P11229); test: Cholinergic receptor muscarinic 1 (CHRM1) small molecule agonists, cell-based qHTS assay (AID 1963589); also: nearly all actives have a fitted effect of over 35% in size
# Outline: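 qHTS, 15-point titration, 3 independent runs: compounds pin-transferred onto dye-loaded CHRM1-CHO cells (human M1), calcium fluorescence followed every second to detect agonism.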
# [15] = cAMP Responsive Elements (CRE) small molecule agonists, cell-based qHTS assay (AID 1963590)
# Outline: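 Quantitative HTS for CRE agonists: HEK 293T CRE-bla cells, overnight plating, 3 h compound incubation at 37 C/5% CO2, then 2 h room-temperature LiveBLAzer B/G FRET substrate loading.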
# [16] = cAMP Responsive Elements (CRE) small molecule antagonists, cell-based qHTS assay (AID 1963591; active = well fitted inhibition curve with a large enough effect in the signal ratio in the repeat runs, not every such curve was filed as active; the % refers to the signal ratio)
# Outline: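 Fluorescence intensity from cleaved LiveBLAzer B/G substrate (2 h, room temperature) quantified CRE-bla activity in HEK 293T cells exposed 3 h to compound with 0.25 uM final NKH477.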
# [17] = molecular target: Beta-2 adrenergic receptor (Homo sapiens) (UniProt P07550); test: Adrenergic beta2 receptor (ADRB2) small molecule antagonists, cell-based qHTS assay (AID 1963592); also: series mostly up to about 92 µM; nearly all actives have a fitted effect of over 50% in size
# Beta-2 adrenergic receptor (Homo sapiens), sequence (P07550 whole entry, looked up): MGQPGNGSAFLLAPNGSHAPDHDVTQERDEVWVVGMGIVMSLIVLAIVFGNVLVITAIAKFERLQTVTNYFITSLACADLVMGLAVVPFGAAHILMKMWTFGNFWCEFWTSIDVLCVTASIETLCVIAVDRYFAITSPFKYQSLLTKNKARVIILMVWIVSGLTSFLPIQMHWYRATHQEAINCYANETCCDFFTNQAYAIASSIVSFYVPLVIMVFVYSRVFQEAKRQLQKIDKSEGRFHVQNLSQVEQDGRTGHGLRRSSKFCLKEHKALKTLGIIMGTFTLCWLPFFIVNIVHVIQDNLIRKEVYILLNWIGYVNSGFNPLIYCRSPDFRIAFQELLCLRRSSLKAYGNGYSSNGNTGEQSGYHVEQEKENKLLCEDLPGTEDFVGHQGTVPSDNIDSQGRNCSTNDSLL
# Outline: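 Assay format: CHO-ADRB2 cells, 18-20hr seeding at 37C/5% CO2, then compound plus 1nM isoproterenol agonist mix for 0.5hr RT. Homogeneous time-resolved fluorescence cAMP detection after 1hr, expressed as 665/615 nm ratio.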
# [18] = molecular target: Beta-2 adrenergic receptor (Homo sapiens) (UniProt P07550); test: Adrenergic beta2 receptor (ADRB2) small molecule agonists, cell-based qHTS assay (AID 1963593);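 also: CHO cells stably overexpressing human ADRB2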
# Outline: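 CHO cells stably over-expressing ADRB2 were plated overnight at 37C, then dosed with compounds plus a stimulation mix containing 100uM IBMX and 25uM Ro-20-1724 for 0.5hr at room temperature. cAMP was measured by HTRF competition, 1hr.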
# [19] = molecular target: D(2) dopamine receptor (Homo sapiens) (UniProt P14416); test: Dopamine D2 receptor (DRD2) small molecule agonists, cell-based qHTS assay (AID 1963594); also: nearly all actives have a fitted effect of over 35% in size
# D(2) dopamine receptor (Homo sapiens), sequence (P14416 whole entry, looked up): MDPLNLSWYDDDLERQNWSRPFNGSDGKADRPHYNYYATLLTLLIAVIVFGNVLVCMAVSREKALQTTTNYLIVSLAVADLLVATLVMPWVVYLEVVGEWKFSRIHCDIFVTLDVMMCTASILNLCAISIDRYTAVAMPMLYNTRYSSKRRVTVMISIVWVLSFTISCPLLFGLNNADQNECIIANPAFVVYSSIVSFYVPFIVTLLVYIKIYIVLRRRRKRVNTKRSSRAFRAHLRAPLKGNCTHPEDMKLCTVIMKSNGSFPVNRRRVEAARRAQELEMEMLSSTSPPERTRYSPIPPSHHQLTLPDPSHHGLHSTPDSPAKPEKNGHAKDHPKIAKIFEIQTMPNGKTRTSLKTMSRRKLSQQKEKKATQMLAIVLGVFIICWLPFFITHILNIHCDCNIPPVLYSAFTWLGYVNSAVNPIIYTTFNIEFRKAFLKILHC
# Outline: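 HEK293 cells stably expressing DRD2 were cultured 24 h at 37 C, then given Ro20-1724 (0.1 mM final) and compounds for 10 min at room temperature. NKH477 (200nM) was then added for 30 min. cAMP was read by HTRF.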
# [20] = molecular target: D(2) dopamine receptor (Homo sapiens) (UniProt P14416); test: Dopamine D2 receptor (DRD2) small molecule antagonists, cell-based qHTS assay (AID 1963595; active = well fitted inhibition curve with a large enough effect in the signal ratio in the repeat runs, with a control signal flat; the % refers to the signal ratio; also: potency is read from the fitted curve at half-maximal effect)
# Outline: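 In this cell-based antagonist screen, compounds act for 10 min at room temperature before a 30 min challenge with 12 nM quinpirole and 200 nM NKH477. cAMP is quantified by HTRF competition in DRD2-HEK293 cells containing 0.1 mM Ro20-1724.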
Compound,Potency [1],Potency [2],Potency [3],Potency [4],Potency [5],Potency [6],Potency [7],Potency [8],Potency [9],Potency [10],Potency [11],Potency [12],Potency [13],Potency [14],Potency [15],Potency [16],Potency [17],Potency [18],Potency [19],Potency [20]
NC(=O)NC1N=C([O][Al])NC1=O (stereo not drawn),inactive,inactive,inactive,inactive,inactive,inactive,inactive,inactive,inactive,inactive,inactive,inactive,inactive,inactive,inactive,inactive,inactive,inactive,inactive,inactive
COC(=O)c1ccc(C)cc1C1=NC(C)(C(C)C)C(=O)N1 (stereo not drawn),inactive,inactive,inactive,,,,inactive,,inactive,inactive,inactive,inactive,inactive,inactive,inactive,inactive,inactive,,inactive,inactive
CCC(O)CO (stereo not drawn),inactive,inactive,inactive,inactive,inactive,inactive,inactive,inactive,inactive,inactive,inactive,inactive,inactive,inactive,inactive,inactive,inactive,inactive,inactive,inactive
NC(=O)C1CO1 (stereo not drawn),inactive,inactive,inactive,inactive,inactive,inactive,inactive,inactive,inactive,inactive,inactive,inactive,inactive,inactive,inactive,inactive,inactive,inactive,inactive,
N[C@@H](CCC(=O)Nc1ccc([N+](=O)[O-])cc1)C(=O)O,inactive,inactive,inactive,inactive,inactive,inactive,inactive,inactive,inactive,inactive,inactive,inactive,inactive,inactive,,inactive,inactive,inactive,inactive,inactive
COc1ccc(C(=O)NCc2ccc(OCCN(C)C)cc2)cc1OC,inactive,inactive,inactive,inactive,inactive,inactive,inactive,inactive,inactive,inactive,inactive,inactive,inactive,inactive,inactive,inactive,inactive,inactive,inactive,inactive
OC[C@H]1O[C@H](O[C@H]2O[C@H](CO)[C@@H](O)[C@H](O)[C@H]2O)[C@H](O)[C@@H](O)[C@@H]1O,inactive,inactive,inactive,inactive,inactive,inactive,inactive,inactive,inactive,inactive,inactive,inactive,inactive,inactive,,inactive,inactive,inactive,inactive,inactive
CCCC(=O)C(C)=O,inactive,inactive,inactive,inactive,inactive,inactive,inactive,inactive,inactive,inactive,inactive,inactive,inactive,inactive,inactive,inactive,inactive,,inactive,inactive
c1ccc2c(c1)Oc1ccccc1S2,inactive,inactive,inactive,inactive,inactive,inactive,inactive,inactive,inactive,inactive,inactive,inactive,inactive,inactive,inactive,inactive,inactive,inactive,inactive,inactive
CCC(C(=O)OCCOCCN(CC)CC)c1ccccc1 (stereo not drawn),inactive,inactive,inactive,inactive,inactive,inactive,inactive,inactive,inactive,inactive,inactive,2.68 µM (active),inactive,inactive,inactive,inactive,inactive,inactive,inactive,inactive
CCc1c(C(=O)O)c(=O)cnn1-c1ccc(Cl)cc1,inactive,inactive,inactive,inactive,inactive,inactive,inactive,inactive,inactive,inactive,inactive,inactive,inactive,inactive,inactive,inactive,inactive,,inactive,
COc1ccc(N)c(C)c1,inactive,inactive,inactive,,,,,inactive,inactive,,inactive,inactive,inactive,inactive,inactive,,inactive,inactive,inactive,inactive
CC(C)C(=O)C(C)C,inactive,inactive,inactive,inactive,inactive,inactive,inactive,inactive,inactive,inactive,inactive,inactive,inactive,,inactive,inactive,inactive,inactive,inactive,inactive
C=C(C)C(=O)OCCOCCOCCOC(=O)C(=C)C,inactive,inactive,inactive,inactive,inactive,inactive,inactive,inactive,inactive,inactive,inactive,inactive,inactive,inactive,,,inactive,,inactive,inactive
CC(C)CCCCCOC(=O)CCS,inactive,inactive,inactive,inactive,inactive,inactive,inactive,inactive,inactive,inactive,inactive,inactive,inactive,inactive,inactive,inactive,inactive,inactive,,
CC(=O)OCCC1CCCCC1,inactive,inactive,inactive,inactive,inactive,inactive,inactive,inactive,inactive,inactive,inactive,inactive,inactive,inactive,,inactive,inactive,,inactive,inactive
CC(=O)CC(=O)Nc1ccc2[nH]c(=O)[nH]c2c1,inactive,inactive,inactive,inactive,inactive,inactive,inactive,inactive,inactive,inactive,inactive,inactive,inactive,inactive,inactive,inactive,inactive,inactive,inactive,inactive
O=[N+]([O-])c1ccc2c(c1)Cc1ccccc1-2,inactive,inactive,inactive,inactive,inactive,inactive,inactive,inactive,inactive,inactive,inactive,inactive,inactive,inactive,inactive,inactive,inactive,,inactive,inactive
CO[C@@]1(NC(=O)C(C(=O)O)c2ccc(O)cc2)C(=O)N2C(C(=O)O)=C(CSc3nnnn3C)CO[C@@H]21 (stereo partly drawn),inactive,inactive,inactive,inactive,inactive,inactive,inactive,inactive,inactive,inactive,inactive,inactive,inactive,inactive,inactive,inactive,inactive,inactive,,inactive
OCCCCCCCl,inactive,inactive,inactive,inactive,inactive,inactive,inactive,inactive,inactive,inactive,inactive,inactive,inactive,inactive,inactive,inactive,inactive,,inactive,inactive
Nc1ccc(S(=O)(=O)Nc2ccc(Cl)nn2)cc1,inactive,inactive,inactive,inactive,inactive,inactive,inactive,inactive,inactive,inactive,inactive,inactive,inactive,inactive,inactive,inactive,inactive,inactive,inactive,inactive
CCCCC1CCC(=O)O1 (stereo not drawn),inactive,inactive,inactive,inactive,inactive,inactive,inactive,inactive,inactive,inactive,inactive,inactive,inactive,inactive,inactive,inactive,inactive,,inactive,inactive
CCC(=O)OC,inactive,inactive,inactive,inactive,inactive,inactive,inactive,inactive,inactive,inactive,inactive,inactive,inactive,inactive,inactive,inactive,inactive,,inactive,inactive
CC(O)C(C)O (stereo not drawn),inactive,inactive,inactive,inactive,inactive,inactive,inactive,inactive,inactive,inactive,inactive,inactive,inactive,inactive,inactive,inactive,inactive,inactive,inactive,inactive
O=C(O)c1ccccc1S,inactive,inactive,inactive,inactive,inactive,inactive,inactive,inactive,inactive,inactive,inactive,inactive,inactive,inactive,inactive,inactive,inactive,,inactive,inactive
CC(C)(C)C(=O)OCOP(=O)(COCCn1cnc2c(N)ncnc21)OCOC(=O)C(C)(C)C,inactive,inactive,inactive,inactive,inactive,inactive,inactive,inactive,inactive,7.93 µM (active),inactive,inactive,inactive,inactive,inactive,inactive,inactive,,inactive,13.3 µM (active)
